# Screening results (PubChem)
# Only a selection was taken, and hits are over-represented in it overall.
# Pf Dd2 growth – inhibitors of Plasmodium falciparum Dd2 growth | P. falciparum Dd2 growth, SYBR Green, 72 h | Potency, µM (titrated, usually from 28.9 µM), inactives show at the top dose activity, negative = inhibition, actives largely listed as inhibitors | 120,000 compounds, 4.3% hits; active = well fitted inhibition curve with a large enough effect;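 also: plate controls were DMSO vehicle for no effect and reference drug for full effect; nearly all actives have a fitted effect of over 65% in size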
#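 Readout: SYBR Green fluorescence, 485 nm excitation, 535 nm emission, after ~16 h lysis at 37C. Before that, Dd2-infected red cells (2.5% hematocrit) grew 72 h with compound, 29 uM top final concentration.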
# * = called active by the depositor; i = inactive; [ ] = dose if it differs, or a comment. Potency is read from the fitted curve at half-maximal effect.
SMILES,Pf Dd2 growth
Cc1cccc(-c2nc(CN3CCC(C(=O)N4CCc5nc6cc[nH]n6c(=O)c5C4)CC3)c(C)o2)c1,-7.7%[5.79 µM]
Cc1ncoc1C(=O)N1CCC(c2noc(-c3cnccn3)n2)C1 (centres undefined),6.1%[5.79 µM]
Cc1noc(C)c1-c1cc(-c2cccc(N[S+](C)(=O)[O-])c2)cn2cncc12,i
COc1cccc(C(=O)N2CCC(n3cc(-c4nc(-c5ccccc5)no4)nn3)CC2)c1,-6.9%
COc1ccccc1N1CCN(Cc2cc(COC(C)C)c3cccnc3c2O)CC1,1.58µM*
O=C(c1ccccc1OCC1CCCN(Cc2nccs2)C1)N1CCCC1 (centres undefined),-1.6%
COCCOc1ccc2c(n1)CCN(C(=O)c1cccs1)C2,-16.5%
COc1cccc(C(=O)N2CC(=O)N(c3ccc(C)cc3)CC2C)c1OC (centres undefined),-13.2%
COc1ccccc1C(=O)N1CCc2nc(C)nc(-c3ccc(Cl)cc3)c2C1,-6.4%
COc1cccc(N2C(=O)NC(=NC3CCCC3)C23CCCN(C(=O)c2ccccc2)C3)c1 (centres undefined),8.5%
Cc1ccc(S(=O)(=O)Cc2ccc(C(=O)N3CCN(c4cccc(C)c4C)CC3)o2)cc1,-10.0%
C/C=C/CC(=O)N1CCC(Oc2ccccc2OC)(C(=O)O)CC1,-8.5%
O=C(CN1CCN(Cc2cnc(-c3ccccn3)nc2)CC1)N1CCCC1,25.6%
CCN(CC)CCCNC(=O)c1cn2ccnc(-c3ccccc3)c2n1,i
Cc1nn(-c2ccc(C(C)C)cc2)c(C)c1[C@@H]1C=C[C@@H](NC(=O)NC2CCCCC2)C1,10µM*
O=C(Nc1ccc(C(F)(F)F)cc1)C(Cc1ccccc1)n1cccc1 (centres undefined),14.1µM*
CCOC(=O)N1CCc2c(sc(NCc3sccc3C)c2C(=O)Nc2cc(Cl)ccc2OC)C1,-19.2%
COCc1nc(C2CCN(C(=O)C3CCOCC3)C2)no1 (centres undefined),-1.2%
CN1CCc2nc3sc(C(=O)Nc4ccccc4OC(F)(F)F)c(N)c3cc2C1,-13.9%
O=C(Cc1ccccc1F)N1CCC(Oc2ncccc2C(=O)N2CCCCC2)C1 (centres undefined),-12.2%
CC1CCN(C(=O)CSc2nnc(-c3ccccc3Cl)o2)CC1,-13.3%
COC1CCOC2(CCN(C(=O)Nc3ccccc3F)CC2)C1 (centres undefined),8.9%
COc1cccc(CCC(=O)N2C[C@@H](C(N)=O)[C@H](c3nc(C)no3)C2)c1,10.9%
COc1ccc(-c2cc(N3CCCC(NC(=O)c4ccoc4)C3)n[nH]2)cc1 (centres undefined),-16.1%
O=C(N[C@H](Cc1ccncc1)C1CC(O)C1)c1cccn1C1CC1 (some centres undefined),2.0%
SMILES,Pf Dd2 growth
CCOC(=O)c1cc(-c2ccc(OC)cc2)n(CCC(=O)NCc2ccccc2OC)c1C,7.94µM*
CC(C)CNC(=O)N(C)CC1CCOCC1,i
Cc1ccc(Cl)cc1N1CCN(C(=O)c2ccc(CS(=O)(=O)c3ccccc3C)o2)CC1,-21.4%
CCn1ccc(C(=O)NC2CCCN(c3cc(-c4ccc(OC)cc4)[nH]n3)C2)n1 (centres undefined),-1.8%
COCC1CN(C(=O)c2ccc3cc[nH]c3c2)CC12CCOCC2 (centres undefined),16.7%
Cc1noc([C@H]2CCN(S(=O)(=O)c3cn(C)cn3)C[C@H]2NC(=O)C2CC2)n1,i[5.79 µM]
COc1ccc(Cl)cc1NS(=O)(=O)c1cc(Br)cc2c1N(C(=O)C1CC1)CC2,11.3%
CC(NC(=O)Cc1cccn1-c1cccc(Cl)c1)c1ccccn1 (centres undefined),i
Cc1ccccc1Oc1ncccc1CNCc1cc2c(cc1Cl)OCO2,i
O=C(Cn1nc2c(cc1=O)CCCC2)Nc1nc(-c2ccccn2)cs1,-3.1%
CCn1cc(S(=O)(=O)N2CCC(C(=O)O)(n3cccn3)CC2)cn1,-3.3%
Cc1noc(C)c1[S+](=O)([O-])N1CCC(c2nnc3n2C(C(=O)O)CC3)CC1 (centres undefined),-0.2%
Cc1noc(C)c1S(=O)(=O)N1CCCN(S(=O)(=O)c2ccccc2)CCC(=O)NCC1,-14.1%
O=C(NCCc1ccccc1)c1noc(-c2ccc3c(c2)OCO3)n1,20.6%
CCC(=O)N1CCc2cc(Br)cc(S(=O)(=O)CCC(=O)NCCc3ccccc3)c21,-3.5%
CCN1C(C(=O)c2ccccc2)=C(NC(=O)c2ccc(Cl)cc2)c2ccccc2S1(=O)=O,12.6µM*
CCC(=O)N1CCc2cc(Br)cc(S(=O)(=O)CCC(=O)Nc3cccc(Cl)c3)c21,7.08µM*
COc1ccccc1CN1CCC2(CC1)OC(=O)N(Cc1ccc(NC(C)=O)cc1)C2(C)c1ccccc1 (centres undefined),12.6µM*
Cc1cccc(OCCCSc2nc(-c3ccc(C(C)(C)C)cc3)nc3cc(=O)[nH]n23)c1C,10µM*
COc1ccc(OC2CN(CC3CC3)C2)cc1,5.4%[44.1 µM]
COc1ccc(OC)c(CN2CCC3(CC2)OC(=O)N(Cc2ccccc2C#N)C3(C)c2ccccc2)c1 (centres undefined),-25.3%
CN1C(=O)CCCCC1C(=O)NCc1ccc(Cl)cc1 (centres undefined),7.9%
COCCOC(=O)C1=C(C)N=C2SC=C(CC(=O)Nc3cccc(OC)c3)N2C1c1ccccc1 (centres undefined),-0.7%
Cc1cc(N2CCN(C)CC2)nc2ccc(NC(=O)c3ccc(C(C)(C)C)cc3)cc12,6.31µM*
CCn1ccc(C(=O)N2CCC3(CC2)CC(OCC2CC2)CCO3)n1 (centres undefined),24.1%
SMILES,Pf Dd2 growth
Cc1ccc(C)c(N2CCN(C(=O)c3cc(C)nc4c3c(C)nn4-c3ccccc3)CC2)c1,8.91µM*
COc1ccc(Nc2ncc3c(n2)CCN(Cc2cc(Br)cs2)C3)c(OC)c1,45.7%
COCC(=O)N[C@@H]1CN(Cc2ccccc2F)C[C@H]1CO,-5.3%
COc1cccc(CC(=O)NCC(=O)N2CCCCCNC(=O)CC2c2ccccc2)c1 (centres undefined),-9.7%
O=C1c2cnc(-c3ccoc3)nc2OCCN1Cc1ccc(F)cc1F,i
Cc1ccccc1CCC1CCCNC1 (centres undefined),11.2µM*
COc1ccccc1-c1ccnc(N[C@H]2CO[C@H]3[C@@H]2OC[C@@H]3NC(=O)c2ccccc2)n1,-23.1%[44.1 µM]
Cc1cn2nnc(C(=O)NCCC3=CCCCC3)c2c(=O)[nH]1,10µM*
COc1ccc(CC(=O)NCc2ccc3c(c2)CCN3C(=O)c2ccccc2)cc1OC,15.7%
Cc1ccc2nc(C3CCN(Cc4ccccc4)CC3)[nH]c(=O)c2c1,-5.4%
O=C1CC(c2ccccc2)N(C(=O)CNC(=O)c2ccc3cc[nH]c3c2)CCCCCN1 (centres undefined),10µM*
COc1ccc(CN2CCC3(C2)C(=O)N(c2ccccc2)c2ccccc23)cc1 (centres undefined),8.91µM*
O=C(c1ccc2c(c1)OCO2)N1CCN2C(=O)N(Cc3ccccc3)C(=O)[C@H]2C1,-16.2%[44.1 µM]
CCOc1cc(=O)n2c(c1C(=O)NCC1CCCO1)CCCCC2 (centres undefined),-6.8%
O=C1CO[C@H]2CN(Cc3c[nH]c4ccccc34)C[C@H]2N1Cc1ccccn1,-4.6%[44.1 µM]
COc1cccc(NC(=O)Cn2c(=O)n(Cc3ccc(C(=O)NCc4ccc(C)cc4)cc3)c(=O)c3ccccc32)c1,-24.8%
CN(CC1CCOC1)C(=O)c1cccs1 (centres undefined),30.5%[5.79 µM]
